Experimental data from article PMC7819943, “Rice protein-binding microarrays: a tool to detect cis-acting elements near promoter regions in rice”.
In all, about 39,000 sequences were measured (“fluorescence intensity (a.u.)”: median about 4,300, highest 2% from about 39,000 on). This is one part of a sample in which the highest values are shown more often than they occur.

Molecular target: T1, OsSMF1 (Oryza sativa, UniProt Q6ZLB0 1-436)
T1 sequence: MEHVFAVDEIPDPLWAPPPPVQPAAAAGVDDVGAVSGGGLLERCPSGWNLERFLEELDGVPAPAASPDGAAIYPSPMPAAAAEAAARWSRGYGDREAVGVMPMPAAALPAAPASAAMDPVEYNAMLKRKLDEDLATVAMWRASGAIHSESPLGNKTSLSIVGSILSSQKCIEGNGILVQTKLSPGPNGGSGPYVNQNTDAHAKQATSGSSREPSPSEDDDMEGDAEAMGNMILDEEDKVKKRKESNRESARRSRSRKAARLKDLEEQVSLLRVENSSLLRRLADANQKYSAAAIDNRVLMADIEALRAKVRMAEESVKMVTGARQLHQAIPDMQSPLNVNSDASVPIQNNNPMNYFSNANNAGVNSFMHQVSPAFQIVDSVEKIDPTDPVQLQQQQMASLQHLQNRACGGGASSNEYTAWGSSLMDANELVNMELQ
Assay: protein-binding microarray (RPBM); PBS, 2% BSA, 51.3 ng/ul salmon testes DNA, 50 uM zinc acetate, 200 nM TF, 25 C, 1 h; high values mean tight binding
Details: protein: recombinant; tags: N-terminal polyhistidine and DsRed monomer fusion (pET32a); chain copies: 2; label: CyDye5-dUTP incorporated in the synthesized complementary strand; 3' TTTTT single-stranded linker to array surface; dsDNA, one strand shown
In short: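 For the binding signal, per-feature fluorescence intensity was read in arbitrary units on an Axon 4000B scanner. Before scanning, a 2% BSA-blocked custom Agilent array made double-stranded with Cy5-dUTP was washed after 1 h at 25 °C with 200 nM protein and 50 µM zinc acetate. The proteins were Ni–NTA-purified transcription factors with N-terminal polyhistidine and DsRed fusions, expressed in E. coli BL21-CodonPlus.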

Q: For “TCTCTCTCTCTCTCGCCATCGTCACTGCGGCTGCTGCTGCCGGAGTCACCTAGTGCAG”, which binding signal is on record?
A: Its binding signal is 3810 fluorescence intensity (a.u.).

Q: “TCGCACCAAGAATTGTTCACCTACCTTCAAAGTTCCAACACGGAGTCACCTAGTGCAG” was tested. Which binding signal did it give?
A: The binding signal was 63300 fluorescence intensity (a.u.).

Q: For “TTCGCTGACACGCCCCGTCCACTCTTGTCCACGCTGCGCCCGGAGTCACCTAGTGCAG”, which binding signal is on record?
A: Its binding signal is 3380 fluorescence intensity (a.u.).

Q: Which binding signal does the source give for “CGGCATTATATACTAAAGAAAATGGAGGGAGTAGGAATCACGGAGTCACCTAGTGCAG” here?
A: The binding signal was 28700 fluorescence intensity (a.u.).

Q: “TACTTATGTAAAAGGATTGATTTAAGAGAATGGTCCAAACCGGAGTCACCTAGTGCAG” was tested. Which binding signal did it give?
A: The binding signal was 44100 fluorescence intensity (a.u.).

Q: For “AAACGAATCTAGGAATATATGTGACACATCATAGTACTACCGGAGTCACCTAGTGCAG”, which binding signal is on record?
A: The binding signal was 4370 fluorescence intensity (a.u.).

Q: With “CGGCCGCGTCAGGGAGGACGCCGCGCGGCACTACTTCCGGCGGAGTCACCTAGTGCAG” as the sequence, how does the binding signal read?
A: Its binding signal is 3870 fluorescence intensity (a.u.).

Q: Which binding signal does the source give for “TTTGCATACGTGCATGCTTGATGACGTCATGCTGACGTGGCGGAGTCACCTAGTGCAG” here?
A: Its binding signal is 63100 fluorescence intensity (a.u.).

Q: “CAAACAATATTCTTTTGTGACTAGATCAAGCCGTAGTGTTCGGAGTCACCTAGTGCAG” was tested. Which binding signal did it give?
A: Its binding signal is 3650 fluorescence intensity (a.u.).

Q: How did the binding signal turn out when “TCCCGTCTCGGCTCCTTGCGCCATCGTCGACAGGGGAGGGCGGAGTCACCTAGTGCAG” was run?
A: Its binding signal is 3540 fluorescence intensity (a.u.).

Q: For “AAACTTCTCTTCAGATAAAGATTTACTACCGTGTCAAATTCGGAGTCACCTAGTGCAG”, which binding signal is on record?
A: Its binding signal is 3800 fluorescence intensity (a.u.).

Q: “ATGGGCCATGGCCCATCCGTGCCACGTGTCGCATGCTCCTCGGAGTCACCTAGTGCAG” was tested. Which binding signal did it give?
A: Its binding signal is 27900 fluorescence intensity (a.u.).

Q: “GAAGTGGCGGCCCTTGGCGGAGAGAATGGCATGGCGAGAGCGGAGTCACCTAGTGCAG” was tested. Which binding signal did it give?
A: The binding signal was 65100 fluorescence intensity (a.u.).

Q: “CGTTGGCGTCCACCACGGCCACCGCCACGCCGCTCGTGTTCGGAGTCACCTAGTGCAG” was tested. Which binding signal did it give?
A: The binding signal was 4420 fluorescence intensity (a.u.).

Q: For “TGTTTGTATAATTTTGAGTTATCAACAGTCGCGATGGAGACGGAGTCACCTAGTGCAG”, which binding signal is on record?
A: Its binding signal is 24900 fluorescence intensity (a.u.).

Q: “GTGAGAACTGAGAGGAGCGTCGGAAGAAGACCGGAAGAAGCGGAGTCACCTAGTGCAG” was tested. Which binding signal did it give?
A: The binding signal was 4580 fluorescence intensity (a.u.).

Q: Which binding signal does the source give for “CGGCATTGACCTGGTCTTTGTTCCACGTGGCGCTTAGGTGCGGAGTCACCTAGTGCAG” here?
A: Its binding signal is 8840 fluorescence intensity (a.u.).

Q: With “GGATTAATTAGTCTCAAAAGATTCGTCTCGCGGTTTCCAGCGGAGTCACCTAGTGCAG” as the sequence, how does the binding signal read?
A: The binding signal was 29400 fluorescence intensity (a.u.).

Q: “TTCTTTTCCCATGGCCTCTGACTATGACATTATTTAAACACGGAGTCACCTAGTGCAG” was tested. Which binding signal did it give?
A: Its binding signal is 3440 fluorescence intensity (a.u.).

Q: How did the binding signal turn out when “TCCAAGAAAGAAAGGAGAATTATCCGGCAGTTTCAGAGGTCGGAGTCACCTAGTGCAG” was run?
A: The binding signal was 22200 fluorescence intensity (a.u.).

Q: With “TCTTATACTAAGATAATAAGATTATATCCTTGTCATCCAACGGAGTCACCTAGTGCAG” as the sequence, how does the binding signal read?
A: Its binding signal is 4430 fluorescence intensity (a.u.).

Q: For “TGCGCCGTCTGCGTCAGCGTGCCTCGTCGCAGTCGCAGGCCGGAGTCACCTAGTGCAG”, which binding signal is on record?
A: The binding signal was 6400 fluorescence intensity (a.u.).

Q: With “CGGCGAGGCGAACTCAACGGGTACGCAAAGCGAAGAGGAGCGGAGTCACCTAGTGCAG” as the sequence, how does the binding signal read?
A: The binding signal was 45600 fluorescence intensity (a.u.).

Q: “GTTGACCCGCAGTTCCCCTTTGTTTTCCACGTGTTTCTTCCGGAGTCACCTAGTGCAG” was tested. Which binding signal did it give?
A: The binding signal was 7790 fluorescence intensity (a.u.).

Q: With “GATCAAACCAGCGGCAGATGAGGGCGCAAAGAGAAAGAGCCGGAGTCACCTAGTGCAG” as the sequence, how does the binding signal read?
A: Its binding signal is 4210 fluorescence intensity (a.u.).

Q: Which binding signal does the source give for “ATCTTTTCTAGTACCAGGATCTTGTGTTGGTGATAGAGAGCGGAGTCACCTAGTGCAG” here?
A: The binding signal was 42500 fluorescence intensity (a.u.).

Q: With “CACAGTCGACGACACCCTCCATCTCCGTCCCTCCCACTCCCGGAGTCACCTAGTGCAG” as the sequence, how does the binding signal read?
A: The binding signal was 7160 fluorescence intensity (a.u.).

Q: Which binding signal does the source give for “TGTAAGCATCAGCATGTCAAGGTTAACACCTCACTATCTCCGGAGTCACCTAGTGCAG” here?
A: Its binding signal is 4630 fluorescence intensity (a.u.).

Q: For “GCGAAAACCCTGCATAAACATAGGAAAACACCAAGTGGGTCGGAGTCACCTAGTGCAG”, which binding signal is on record?
A: Its binding signal is 3560 fluorescence intensity (a.u.).

Q: How did the binding signal turn out when “GTGCTGGCCAAATGGGCCGGGCCAAGGCCTCGGTAACCACCGGAGTCACCTAGTGCAG” was run?
A: The binding signal was 42300 fluorescence intensity (a.u.).

Q: How did the binding signal turn out when “CAGGTACTTAACTTTAGTCCCTGTCTTTAGACACTAATTTCGGAGTCACCTAGTGCAG” was run?
A: The binding signal was 5100 fluorescence intensity (a.u.).

Q: “ATACGATACCATAGGTATGTCAGCATGATATATATGTACTCGGAGTCACCTAGTGCAG” was tested. Which binding signal did it give?
A: Its binding signal is 3890 fluorescence intensity (a.u.).

Q: With “CGTAAGCGCCACGTTAATGCCACGTGGGGCGAAGACCTAGCGGAGTCACCTAGTGCAG” as the sequence, how does the binding signal read?
A: The binding signal was 15100 fluorescence intensity (a.u.).

Q: For “CTGGACACCTCACGAAGTCTCAAACTGCTGTTTGTTCTCACGGAGTCACCTAGTGCAG”, which binding signal is on record?
A: The binding signal was 4230 fluorescence intensity (a.u.).

Q: Which binding signal does the source give for “AATGGATCTAGACTATATCTATCTAGATTCATTAGTATCACGGAGTCACCTAGTGCAG” here?
A: Its binding signal is 45400 fluorescence intensity (a.u.).

Q: For “ATTGACGCGCCTCGGTATTACCTCACTAGCTGCGTCATTGCGGAGTCACCTAGTGCAG”, which binding signal is on record?
A: Its binding signal is 6460 fluorescence intensity (a.u.).

Q: Which binding signal does the source give for “CTCTCTCTCTCTCTCTCTCTCTCTCTTGCCATTTAAAAGACGGAGTCACCTAGTGCAG” here?
A: Its binding signal is 4760 fluorescence intensity (a.u.).

Q: “TGCAAATTGTGCTTTTCTATTCTGTTGTGTCTTCTGCTTTCGGAGTCACCTAGTGCAG” was tested. Which binding signal did it give?
A: Its binding signal is 40700 fluorescence intensity (a.u.).

Q: For “TCGAGCCCCTCTCCCTCCGCGAGCCGTGTGCAGCGGGCGACGGAGTCACCTAGTGCAG”, which binding signal is on record?
A: The binding signal was 3430 fluorescence intensity (a.u.).

Q: How did the binding signal turn out when “TGACCGGCGCAGCTCGCGCCACGTCACCCGCACGCGCCGCCGGAGTCACCTAGTGCAG” was run?
A: Its binding signal is 8600 fluorescence intensity (a.u.).

Q: “TAAAGAAAGAAAAGACATTAATAAAGCAGCAAAGAAAAGACGGAGTCACCTAGTGCAG” was tested. Which binding signal did it give?
A: The binding signal was 46000 fluorescence intensity (a.u.).

Q: For “CGAAGTCGTGCTGCGCTCCGACTCAGCTGCATCGTCACTCCGGAGTCACCTAGTGCAG”, which binding signal is on record?
A: Its binding signal is 5960 fluorescence intensity (a.u.).
